TTR transcr act = increases transthyretin transcription; SH-SY5Y TTR promoter Gaussia luciferase, luminescence; 100% = recombinant luciferase protein wells; activation, % at 16.7 µM; hit rate 1.3% among 92,000;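 active = activation above the mean of all tested compounds plus 3 SD, cut at about 9.5% in these data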;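 note: cells exposed to compounds for one day before reading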
TTR inh HuH7 = HuH7 TTR transcription inhibition, counter-screen. HuH7 TTR promoter-Gaussia luciferase reporter, luminescence. inhibition, % at 16.7 µM. hit rate 4% among 1,100. AID 1117279. shares compounds with TTR transcr act;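 active = average inhibition above the solvent-only control wells' mean plus 3 SD, cut at about 15% in these data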;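 note: inhibitors lower well luminescence so higher value means more inhibition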
TTR up confirm = confirmation of human transthyretin transcription activators; activation, % at 16.7 µM; SHSY5Y TTR promoter Gaussia luciferase, luminescence; 100% = purified Lucia enzyme wells, no cells; shares compounds with TTR transcr act; 1,100 tested, under 10 active;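 active = mean activation above a set limit taken from the earlier primary screen, cut at about 11% in these data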
Each line names hits and unclear results; the compound was inactive in the other large screens (follow-up assays come after a bar, where shown). The sample as a whole holds a higher share of hits than the screen did.

CN1C2=N[C@@H](c3ccccc3)CC(=O)N2/C(=C\c2ccccc2)[C@H]1c1ccccc1	none
Cc1cc(C)c(C(=O)N2CCCC(C(=O)c3cc(F)ccc3F)C2)o1 (stereo not drawn)	none
Cc1ccc(Cn2cc(COC(=O)NCC(C)C)nn2)cc1	none
CC(C)(C)OC(=O)N1c2ccccc2[C@]2(N3CCCC3)C[C@H](C(=O)O)N(C(=O)OC(C)(C)C)[C@H]12	none
CCC(C)c1ccc(NC(=O)C2CCCN(c3ncccn3)C2)cc1 (stereo not drawn)	none
Cc1cc(N2CCN(C(=O)c3ccco3)CC2)n2ncnc2n1	none
CC(C)(C)CC(=O)Nc1cc2c3c(c1)CC(=O)N3CCC2	none
COc1ccc(NC(=O)CNC(=O)Cc2ccccc2)cc1	none
O=S(=O)(Nc1nccs1)c1cnc(Cl)c(Br)c1	none
O=C(NCCc1ccccc1)OCc1cn(-c2cccc(F)c2F)nn1	none
Cc1ccc(NC(=O)c2ncn(CCCNCC3CCCCC3)n2)cc1C	none
COC(=O)c1cnn(-c2ccccc2)c1/C=N/NC(=S)Nc1ccccc1	TTR transcr act 11 | TTR inh HuH7 inactive | TTR up confirm inactive
CN1CCN(c2nc(-c3cccs3)nc3ccccc23)CC1	none
Cc1c(OCC(=O)C(C)(C)C)ccc2c3c(c(=O)oc12)CCCC3	none
COc1ccccc1CNC(=O)N1CCN(S(=O)(=O)c2ccc(Cl)cc2)CC1	TTR transcr act 38 | TTR inh HuH7 inactive | TTR up confirm inactive
O=C(NCCOc1ccccc1)c1cccc(S(=O)(=O)N2CCN(Cc3ccccc3)CC2)c1	none
Cc1ccccc1CN1CCCCC(NC(=O)c2ccccc2)C1=O (stereo not drawn)	none
Cc1cc(NC(=O)CCOc2ccc(F)cc2)no1	none
CCN1CCN(c2nc(-c3ccccn3)nc3ccccc23)CC1	TTR transcr act 11 | TTR inh HuH7 inactive | TTR up confirm inactive
Cc1cc(C)c(S(=O)(=O)Nc2ccccn2)c(C)c1	none
O=C(OCC#CCSc1nnc(-c2cccc3ccccc23)o1)c1cccc(F)c1	none
Cc1oc(=O)c(NC(=O)c2ccccc2)cc1C(C)O (stereo not drawn)	none
CCn1c(O)c(N=NC(=O)c2cccs2)c2ccccc21	none
CCOC(=O)[C@]12CCCC=C1N(Cc1ccc(OC)cc1)C(=O)[C@@H]2CC(=O)NCCc1ccccc1OC	none
O=C(NCCc1ccccc1)OCc1cn(-c2ccc(F)c(F)c2)nn1	none
CN1C2=N[C@@H](c3cccc(C(F)(F)F)c3)CC(=O)N2/C(=C\c2ccccc2)[C@H]1c1ccccc1	none
CC1CN(CC(=O)c2c(N)n(Cc3ccccc3)c(=O)n(C)c2=O)CC(C)O1 (stereo not drawn)	none
CC(C)CCNC(=O)CCc1nnc(COc2ccccc2)o1	none
N#C/C(=C\c1ccc[nH]1)C(=O)NCC1CCCO1 (stereo not drawn)	TTR transcr act 11 | TTR inh HuH7 inactive | TTR up confirm inactive
CCC(=O)Nc1cc(C)c(NC(=O)C23CC4CC(CC(C4)C2)C3)cn1	TTR transcr act 9.9 | TTR inh HuH7 inactive | TTR up confirm inactive
C[C@@H]1CCN(C2CC2)S(=O)(=O)c2c(cccc2N2CCC[C@@H]2C)O1	none
Cc1ccc(C)c(NC(=O)Cc2coc3cc4c(cc23)CCC4)c1	none
O=C(NCc1ccccn1)c1ccc(Cl)cc1Cl	none
Cc1cc(C)c(C#N)c(Nc2cccc(C)c2C)n1	none
COc1ccccc1N1CCN(C(=O)C(CC(C)C)NC(=O)C2CCCCC2)CC1 (stereo not drawn)	TTR transcr act 21 | TTR inh HuH7 inactive | TTR up confirm inactive
Cc1cc(C)c(OCCNCc2ccccc2)c(C)c1	TTR transcr act 12.5 | TTR inh HuH7 inactive | TTR up confirm inactive
Cc1cc(C)nc(SCCC(=O)Nc2cccc3ccccc23)n1	TTR transcr act 13 | TTR inh HuH7 inactive | TTR up confirm inactive
CC[C@]12c3[nH]c4cc(-c5ccco5)ccc4c3CCN1C(=O)[C@@H](CC(=O)NCc1ccc(OC)c(OC)c1)C[C@@H]2C(=O)N1CCN(C(=O)C2CC2)CC1	TTR transcr act 10 | TTR inh HuH7 inactive | TTR up confirm inactive
COC(=O)[C@]12C[C@H](CC(=O)NCCCCc3ccccc3)C(=O)N(CCc3ccc(OC)c(OC)c3)C1=C[C@H](C(C)C)O[C@@H]2C1CC1	none
Cn1cccc1[C@]1(O)C(=O)Nc2ccc(F)cc21	none
COc1ccc(NC(=O)c2c(NC(=O)CCC(=O)O)sc(-c3ccccc3)c2C)cc1	none

Assay outcomes (PubChem BioAssay)
